From PubChem
This is one part of a sample in which hits are shown more often than they occur.
Tgondii IFNg: T. gondii growth inhibition with IFN-gamma, primary screen, cell-based | 69,000 tested, 3.8% active | activity change, negative = inhibition, % (concentration not given with the values) | Toxoplasma gondii growth in IFN-gamma-treated host cells; stronger effect = lower value; in the data active = activity change below about -70%, passing the limit was not always enough;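 note: host cells are HeLa cells infected with Toxoplasma gondii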
* marks the source's active call; other numbers are inactive results; i = inactive; ! = not active in a repeat.

SMILES | Tgondii IFNg
COc1ccc(OC)c(CC(=O)N(C)Cc2ccncc2C)c1 | 5.8
Cc1onc(-c2ccccc2)c1NC(=O)Nc1ccc(-n2ccc(C(F)(F)F)n2)cc1 | -13.3
COc1ccc(S(=O)(=O)Nc2ccc3c(c2)C(=O)N([C@@H](C)CO)C[C@H](C)[C@@H](CN(C)Cc2ccc(C(F)(F)F)cc2)OCCCC[C@@H](C)O3)cc1 | -86.1*
O=C(NCC1CC1)C1CCC2(CCN(C(=O)C3CCOCC3)CC2)O1 (stereo not drawn) | 2.1
CNC(=O)c1cc(=O)n(CC(=O)Nc2cc(C(F)(F)F)ccc2Cl)c2ccccc12 | 16.4
O=C(c1nnc2n1CCCC2)N1CCc2c(ncnc2N2CCOCC2)C1 | -0.6
COc1ccc2[nH]c(=O)c(CNc3ccc(-c4nc5ccc(C)cc5[nH]4)cc3)cc2c1 | 48.3
CC(Cc1ccc2c(c1)OCO2)CN1CCC2(CC1)C(=O)N(Cc1cccnc1)C(=O)N2C (stereo not drawn) | 9.3
Cn1ncc(N2CCOC(CCNc3ncnc4c3CCNC4)C2)cc1=O (stereo not drawn) | -0.6
O=C(CSc1nc2ccccc2o1)Nc1nnc(SCc2ccccc2)s1 | 48.2
CN(C)C1CCN(C(=O)c2cc(-c3cnc(-c4cccc(F)c4)nc3)cn2C)CC1 | -24.6
COc1ccc(NC(=O)c2nnn(Cc3nc(-c4ccc(Cl)cc4)oc3C)c2C)cc1OC | -21.2
Cc1oncc1C(=O)N1CCC2(CC1)Cc1ccccc1CNC2=O | 0.9
C[C@H](CO)N1C[C@H](C)[C@H](CN(C)Cc2ccncc2)OCCCC[C@H](C)Oc2ccc(NS(=O)(=O)c3ccc(Cl)cc3)cc2C1=O | -54.9
COc1ccc2c(c1)c(CC(=O)N1CCOCC1)c(C)n2C(=O)c1ccc(Cl)cc1 | -1.3
COc1ccc(OC)c(NC(=O)Nc2ccc(-c3nc(-c4ccc(C)cc4C)co3)cc2)c1 | -39.6
CN1CCN(C2=Nc3cc(Cl)ccc3Nc3ccccc32)CC1 | -94.9*!
Cc1cc(-c2c(-c3ccccc3)ncn2CCN2CCCC(CO)C2)n[nH]1 (stereo not drawn) | 0.8
CCOc1ccc(NC(=O)N2CCC(c3nc(C(=O)N4CCCC4)c(C)o3)CC2)cc1 | 65.0
O=C1CCc2cc(NS(=O)(=O)c3ccc(C(F)(F)F)cc3)ccc2N1 | -37.3
O=S1(=O)CCN(Cc2ccc(NS(=O)(=O)c3ccc(Cl)cc3)cc2)CC1 | -92.1*
Cc1ccc(C2(O)CCN(C(=O)c3n[nH]c4c3CCC4)CC2)nc1 | 8.3
COc1cccc(NC(=O)Nc2ccc3c(c2)C(=O)N(C)C[C@@H](OC)[C@H](C)CN[C@H](C)CO3)c1 | 20.2
COCc1cncc2c1CCN(C(=O)c1ccc3[nH]ccc3c1)C2 | -7.9
O=C(O)CN(CC(=O)Nc1cccnc1)Cc1ccccc1 | -17.6
SMILES | Tgondii IFNg
N#Cc1cccc(NC2COC3(CCN(C(=O)NC4CC4)C3)C2)n1 (stereo not drawn) | -35.6
COc1cccc(-c2nc3c(s2)CN(S(=O)(=O)c2ccc(OC)c(OC)c2)CC3)c1 | -20.1
O=C(Cn1ncc2c(N3CCCCC3)ncnc21)NCc1ccco1 | 21.0
COc1ccc(CNC(=O)Cn2ncc3c(N4CCCCC4)ncnc32)c(OC)c1 | 29.8
O=C(Nc1ccccc1)OCC(CN1CCCCC1)OC(=O)Nc1ccccc1 (stereo not drawn) | -4.3
Cc1cc(C2CCC2)nc(N(C)Cc2cccnc2)n1 | 6.7
CC(=O)SC1CC2=CC(=O)CCC2(C)C2CCC3(C)C(CCC34CCC(=O)O4)C12 (stereo not drawn) | -24.8
Cc1nc(-n2cnnc2)ccc1-c1cccc(Cl)c1Cl | -84.3*
Cc1cnn(Cc2nc(-c3ccc(NC(=O)c4sccc4C)cc3)oc2C)c1 | -51.3
FC(F)(F)c1cccc(NC(=S)Nc2ccccn2)c1 | -113.3*
COc1ccccc1CCC(=O)N1CCC[C@@H]1C(=O)NCCc1csc(-c2ccccc2)n1 | 21.3
COc1ccc(S(=O)(=O)Nc2ccc3c(c2)C(=O)N([C@@H](C)CO)C[C@@H](C)[C@H](CN(C)Cc2ccc(C(F)(F)F)cc2)OCCCC[C@H](C)O3)cc1 | -90.3*
CCC(=O)N1CCN(CC)C(=O)C(Cc2ccccc2-c2cccs2)C1 (stereo not drawn) | -19.3
CCCCCCCCCCCCCCCC(=O)OC[C@H](NC(=O)C(Cl)Cl)[C@H](O)c1ccc([N+](=O)[O-])cc1 | 19.7
NC(=O)c1cnc2n1CCN(C(=O)C/C=C/c1ccccc1)C2 | 1.4
Cc1ccc(C)c(NC(=O)Cn2ncc3c(N4CCN(c5ccccn5)CC4)ncnc32)c1 | -3.1
CC(C)n1nc(-c2cc3cc(O)ccc3[nH]2)c2c(N)ncnc21 | -64.5
Cc1c(C(C)NC(=O)c2cnc(-c3ccc(Cl)cc3)nc2)cnn1C (stereo not drawn) | -19.7
CCCCOc1ccc(NC(=O)CN2CCN(CC)CC2)cc1 | -38.0
CCOc1ccc(OCCSc2nc3ccccc3[nH]2)cc1 | 11.6
CN(C)CCNC(=O)c1ccc2ccc(N(C)c3ccccc3)n2c1 | 333.7
COCc1c(C(=O)NC2CCC(n3cnnc3)CC2)noc1C (stereo not drawn) | -18.0
Cc1ccc(-c2csc(-c3cccn3CC(=O)N3CCC(N4CCCCC4)CC3)n2)cc1 | -14.6
CCC(CC)C(=O)Nc1c[nH]c(=O)[nH]c1=O | -6.8
COCC(=O)NC1Cc2ccc(S(=O)(=O)NCCc3c(C)nn(C)c3C)cc2C1 (stereo not drawn) | -1.6
SMILES | Tgondii IFNg
O=S(=O)(Cc1ccc(Cl)cc1)c1ccc(NCCc2c[nH]c3ccccc23)nn1 | 10.5
O=C(C1CCN(c2cncnc2N2CCOCC2)CC1)N1CCC(N2CCCCC2)CC1 | 56.1
CCCCC[C@H](O)/C=C/[C@H]1[C@H](O)CC(=O)[C@@H]1CCCCCCC(=O)O | 13.6
CCCC#Cc1ccc2c(c1)O[C@H](CN(C)Cc1ccccn1)[C@H](C)CN([C@@H](C)CO)S2(=O)=O | -94.3*
C[C@@H]1CCCCO[C@H](CN(C)Cc2ccncc2)[C@H](C)CN([C@H](C)CO)C(=O)c2cc(NS(=O)(=O)c3ccc(Cl)cc3)ccc2O1 | -103.2*
COc1ccc(-c2nnc(-c3nc(NCc4ccccc4)c4ccccc4n3)o2)cc1 | -68.5
O=C(Cn1c(=O)cc(C(=O)N2CCOCC2)c2ccccc21)Nc1ccc(F)cc1 | 6.8
Cc1oc(-c2ccc(C(=O)NCCN3CCOCC3)cc2)nc1CN1CCc2ccccc21 | 54.8
CCc1ccccc1NC(=O)Cn1c(=O)cc(C(=O)NC)c2ccccc21 | -20.6
CCc1cc(C2CCCN2C(=O)Cn2nc(C(F)(F)F)c3c2CCCC3)on1 (stereo not drawn) | 0.2
C[C@H](CO)N1C[C@H](C)[C@@H](CN(C)C(=O)c2ccccc2)Oc2ncc(C#Cc3ccccc3)cc2C1=O | -88.2*
O=C(CC(F)(F)F)N1CCC2(C1)C(=O)NCC2c1ccccc1 (stereo not drawn) | 171.2
O=C1CSC(=O)N1CCS(=O)(=O)c1ccc(Cl)cc1 | -1.5
COCC(=O)N1C[C@H](C)[C@@H](OC)CN(C)C(=O)c2ccc(NC(=O)Nc3cccc(F)c3)cc2OC[C@@H]1C | -35.0
O=C(CCc1ccccc1)Nc1ccc(Cl)cn1 | -54.3
Cc1ccc(S(=O)(=O)NC(=O)NCCSCc2ccccc2Cl)cc1 | 18.8
Cc1ccc(C(=O)Nc2ccc(-c3nc(Cn4cc(C)cn4)c(C)o3)cc2)cc1 | 61.7
CN(C)C(=O)N1CCN(Cn2nc(-c3ccco3)n(C)c2=S)CC1 | 9.8
C#CCOC(=O)Nc1cnc(OCC)c(C(F)(F)F)c1 | -75.0*
Cc1oc(-c2ccccc2)nc1CNS(=O)(=O)c1ccc(F)cc1 | -6.5
CCOc1cccc(C(=O)Nc2ccc(N3CCN(C(=O)c4ccco4)CC3)cc2)c1 | -86.4*
CC(C)(C)c1csc(CCNC(=O)CN2C(=O)COc3c(Cl)cccc32)n1 | 1.7
CCN(CC)CCCNC(=O)c1cc2c(c3ccccc3n2CC2CC2)n1C | -77.5*
Cn1ncc2c3ccccc3n(CC(=O)N3CCN(c4ncccn4)CC3)c2c1=O | 130.2
CSc1sc(-c2ccn[nH]2)c(-c2ccccc2)c1C#N | -85.1*
O=C1c2c(O)ccc(O)c2C(=O)c2c(NCCNCCO)ccc(NCCNCCO)c21 | -88.3*
CCC(C(=O)N1CCN(c2ncccn2)CC1)n1c2ccccc2c2cnn(C)c(=O)c21 (stereo not drawn) | -86.0*
